Consider 62 molecules from PubChem BioAssay AID504408 (Broad Institute, 2011).

Screen size: about 300,000 compounds; about 5,200 (1.7%) were called active. This is one part of a sample in which actives are shown more often than they occur. A number with no mark means an inactive call.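 Rule for the calls: active = mean replicate activation of at least 50% with a set share of replicates each reaching 50%; inconclusive = only one of those two conditions met; inactive = mean below 50% and too few replicates reaching it.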

A short description of this experiment: HSF-1 response element luciferase induction – NIH3T3-HGL cells, MG132 stress, luminescence, single point, primary screen (AID 504408).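 Note: 0% = median of the neutral control wells and 100% = twice that signal.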 The note with it: NIH3T3-HGL HSF-1 luciferase reporter, MG132, 8 h; at 9 µM; active compounds read high; 100% = twice DMSO control signal. (A reporter such as luciferase makes a cellular process visible.)
`CC1CCCCC1NC(=O)/C(C#N)=C/C=C/c1ccccc1[N+](=O)[O-]` (configuration not stated): the activation was 53.4% (active).

In the case of `O=[N+]([O-])c1ccc(O)c(/C=N/Nc2ccccc2[N+](=O)[O-])c1`, the activation is -10.2%.

On to `Cc1ccc(NC(=O)CSCC(=O)Nc2sccc2C#N)cc1`, for which the activation is -2.79%.

For the molecule `CCCn1nc(C(=O)NNC(=O)CCOc2ccccc2OCC)c2ccccc2c1=O`, the activation was 2.86%.

On to `CCOc1ccc(C(=O)CCC(=O)NC2=NCCS2)cc1`, for which the activation is 12.7%.

Take `Cc1ccc(Nc2nc(-c3ccc(O)cc3O)cs2)nc1`: the activation is -44.2%.

As for `CC[C@@]12C(=O)N(c3ccccc3)C(=O)N1[C@H](c1ccc(Br)cc1)[C@@H]1C(=O)N(C(C)(C)C)C(=O)[C@@H]12`, the activation is -15%.

With `CC1CCCCC1NC(=O)c1cc(=O)[nH]c2ccccc12` (configuration not stated), the activation was 1.85%.

In the case of `C=CCn1c(SCc2ccc(C(=O)NCCO)cc2)nc2ccccc2c1=O`, the activation is -5.63%.

For `CCc1cccc(C)c1NS(=O)(=O)c1cc(Br)cnc1N`, the activation is 0.695%.

In the case of `COc1ccccc1NC(=O)CCN1CCN(c2ccc(Cl)cc2)CC1`, the activation was 0.381%.

Consider `COc1ccccc1C(=O)Nc1cccc(C(=O)N2CCOCC2)c1`, for which the activation is 8.16%.

As for `CCCC(=O)Nc1c(O)c2ccccc2[nH]c1=O`, the activation is -31.5%.

As for `CCOc1ccc2nc(Nc3nc4ccc(NC(C)=O)cc4s3)sc2c1`, the activation was 36.7%.

Take `COc1cccc(N(CC(=O)N2CCc3ccccc3C2)S(C)(=O)=O)c1`: the activation was 69.4% (active).

Consider `Cc1cc(C)c2c3c(sc2n1)C(c1ccccc1)C(C#N)=C(N)O3` (configuration not stated), for which the activation was -10.5%.

Regarding `CCOC(=O)c1c(C)[nH]c(C(=O)OCC(=O)N2CCCC2=O)c1C`, the activation is 16.4%.

On to `Cc1ccc(SCCC(=O)Nc2cc(C)on2)cc1`, for which the activation is -5.42%.

Turning to `CC(=O)c1c(C)[nH]c(C(=O)CN2C(=O)NC(C)(C)C2=O)c1C`, the activation is -22.1%.

As to `Cc1ccc2nc(NC(=O)C3CSC4(C)CCC(=O)N34)sc2c1` (configuration not stated), the activation was 10.5%.

`COc1ccc2c(c1)CCc1c(C(=O)N3CCCC3)noc1-2`: the activation is 54.9% (active).

Consider `CCC(=O)c1ccc(OCC(=O)OCC(=O)NC2CCCCCC2)cc1`, for which the activation was -11.2%.

For the molecule `O=C(Nc1cccnc1Cl)c1cc(-c2ccccc2O)on1`, the activation was 11.3%.

For `CC(OC(=O)CCC(=O)c1ccccc1)C(=O)Nc1ccc(F)cc1` (configuration not stated), the activation is -12.9%.

As to `Cc1ccc2nc(SCC(=O)NC3CCCC3)[nH]c2c1`, the activation is 7.63%.

`COc1ccc(/C=N/NC(=O)c2cccc(C(F)(F)F)c2)cc1`: the activation is 0.104%.

Take `CCOC(=O)C(CCOc1cccc(CC)c1)C(=O)OCC`: the activation was 109% (active).

As to `CSc1ccc(/C=N/NC(=O)c2cccc(Cl)c2)cc1`, the activation was 80.3% (active).

As to `Cc1ccc(F)c(NC(=O)CCOc2ccccc2C)c1`, the activation is 7.19%.

Regarding `Cn1nc(C(F)(F)F)cc1-c1ccc(/C=C(\C#N)C(=O)c2cccc(C(F)(F)F)c2)s1`, the activation was 65.6% (active).

`O=C(Nc1cccc([N+](=O)[O-])c1)Nc1ccc(Cl)cn1`: the activation is -5.81%.

Turning to `CCC(=O)NC(=Nc1nc2ccccc2s1)NC(=O)CC`, the activation is 60.3% (active).

Regarding `CCOc1cc(N2CCOCC2)c(OCC)cc1NC(=O)COc1cccc2cccnc12`, the activation was -23%.

`CCCCn1c(N)c(N(CCC(C)C)C(=O)c2ccc(COc3ccccc3)o2)c(=O)[nH]c1=O`: the activation is 7.06%.

As for `CCOC(=O)c1c(C)nc2c(c1C)c(=O)oc1ccccc12`, the activation is 36.6%.

Consider `CC(Oc1ccc(Br)cc1)C(=O)NCC(c1ccco1)N1CCCCC1` (configuration not stated), for which the activation is 12.7%.

For `CCOc1ccc(N/C=C/C(=O)c2ccccc2)cc1`, the activation is 23.5%.

For the molecule `O=C(c1ccc(Cl)s1)N(Cc1nnc(-c2ccccc2Cl)o1)C1CC1`, the activation was 19.5%.

Consider `O=C(Nc1ccccc1)OCc1cn(-c2ccc(Cl)cc2)nn1`, for which the activation was -2.71%.

As to `COc1ccc(C(=O)Nc2ccccc2C(=O)NCc2ccco2)cc1`, the activation was 10.2%.

In the case of `O=C(NCCN1CCCC(O)C1)c1cc(COc2c(F)cccc2F)on1` (configuration not stated), the activation was -5.99%.

Regarding `COc1cc(C(=O)N(C)Cc2cccc(OC)c2OC)ccc1OCC(=O)Nc1cccc(C(F)(F)F)c1`, the activation was -3.36%.

As to `COc1ccccc1-n1nnnc1S(=O)(=O)Cc1ccc(Cl)cc1`, the activation was 235% (active).

For the molecule `COc1ccc(CCNC(=O)C(=O)NCC2CCCN2S(=O)(=O)c2cccs2)cc1OC` (configuration not stated), the activation is -2.01%.

As for `Cc1ccc(C)c(NC(=O)COC(=O)Cn2c(C)csc2=O)c1`, the activation is -8.55%.

Regarding `CC(=O)c1c(C)oc2ccc(NS(=O)(=O)c3ccccc3)cc12`, the activation is 18.1%.

Consider `CCC(=O)Nc1ccc(C(=O)Nc2cccc(OC)c2)cc1`, for which the activation was 11.2%.

For the molecule `Nc1ccc(C(=O)N2CCN(S(=O)(=O)c3ccc(Cl)cc3)CC2)cc1[N+](=O)[O-]`, the activation was 17.9%.

Turning to `CCOC(=O)C1C(=O)C=C(c2ccc(OC)cc2)CC1c1ccco1` (configuration not stated), the activation is 285% (active).

Turning to `O=C(c1ccc(F)c(S(=O)(=O)N2CCOCC2)c1)N(CCc1ccccc1)Cc1ccccc1`, the activation was 6.07%.

`Cc1ccc(S(=O)(=O)NC(C)C(=O)NCc2ccc(Cl)cc2)cc1` (configuration not stated): the activation is 0.844%.

Regarding `COc1cccc(N(CC(=O)Nc2cccc(N(C)S(C)(=O)=O)c2)S(C)(=O)=O)c1`, the activation is 12.3%.

For the molecule `COc1ccc(OC)c(CNC(=O)CCc2nc(-c3cccs3)no2)c1`, the activation was -8.19%.

As to `Cc1cccc(C(=O)OC(C)C(=O)NC2CCCc3ccccc32)c1O` (configuration not stated), the activation is -1.67%.

As to `CC1=NOC(=O)/C1=C\c1ccccc1`, the activation is 54.7% (active).

As for `Cc1onc(C(=O)Nc2ccc3c(c2)OCO3)c1[N+](=O)[O-]`, the activation was 10.2%.

For `O=C1CCCN2N=C(SCC(=O)Nc3ccc(Br)cc3)SC2=N1`, the activation was 112% (active).

For `CN(CC(=O)NCc1cccnc1)S(=O)(=O)c1cc(Cl)ccc1Cl`, the activation is 1.99%.

As to `Fc1ccc(CSc2nnc(-c3cc4c(s3)-c3ccccc3CC4)o2)cc1`, the activation was 21.9%.

As for `COc1ccc(-c2cc(C(F)(F)F)nc(SCC(=O)Nc3ccc4c(c3)OCO4)n2)cc1OC`, the activation is 12.6%.

In the case of `Cc1cccc(Oc2c([N+](=O)[O-])c(=O)n(C)c3ccccc23)c1`, the activation is 110% (active).

As for `CC(Oc1ccc(F)cc1)C(=O)Nc1cc(S(=O)(=O)N2CCOCC2)ccc1N1CCN(C)CC1` (configuration not stated), the activation is -1.39%.
